Bioassay records as filed in PubChem.
Compounds with a hit are over-represented: about 4.7% of the library has one in this group of screens.
D1 ag – human D1 receptor agonism; P21728; HEK293 T-REx D1 cells, calcium flux, agonist mode; activation, % at 2 µM; hit rate 1% among 360,000
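Agonism was scored from calcium flux recorded over 180 s (1 read/s) after pintool compound addition, following a 10-cycle baseline. Cells were inducible force-coupled HEK293 TREx D1, plated overnight at 30 C and loaded with no-wash calcium dye.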
D1 PAM – human D1 dopamine receptor positive modulation; hit rate 0.036% among 360,000; AID 504651; potentiation, % at 10 µM; P21728; HEK293 TREx D1 cells, calcium flux, dopamine EC20 potentiation; in the data active = potentiation above about 30%
D1 antagonist – blocks dopamine activation of the human D1 receptor; P21728; HEK293 TREx D1 cells, calcium flux, dopamine EC80; hits give low values; hit rate 3.2% among 360,000; activity change, negative = inhibition, % at 10 µM; in the data active = activity change below about -30%
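Kinetic fluorescence of a calcium dye serves as the read-out. D1-expressing Hek293 Trex cells, induced overnight at 30 C, are exposed to compound for 180 s before an EC80 dopamine addition, then read 180 s further.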
TRHR enhancer – TRH receptor (human) allosteric enhancement. TRHR cells, fluo-8 calcium fluorescence, EC20 TRH enhancement. enhancement, % at 2 µM. hit rate 0.66% among 360,000; in the data active = enhancement above about 30%
Target sequence (P34981 whole entry, looked up): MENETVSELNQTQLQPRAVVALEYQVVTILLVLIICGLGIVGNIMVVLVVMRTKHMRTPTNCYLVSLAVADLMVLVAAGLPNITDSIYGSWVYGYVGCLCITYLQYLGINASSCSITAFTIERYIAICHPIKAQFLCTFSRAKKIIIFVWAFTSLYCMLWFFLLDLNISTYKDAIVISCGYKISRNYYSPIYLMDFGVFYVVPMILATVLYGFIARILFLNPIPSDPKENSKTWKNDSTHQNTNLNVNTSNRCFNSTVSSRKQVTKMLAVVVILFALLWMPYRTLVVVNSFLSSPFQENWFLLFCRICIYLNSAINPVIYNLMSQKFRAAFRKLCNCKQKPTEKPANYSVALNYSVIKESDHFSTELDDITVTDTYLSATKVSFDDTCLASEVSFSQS
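TRHR-expressing cells loaded with fluo-8 calcium dye were read kinetically (ex 480/em 530) during compound addition, then stimulated with an EC20 of TRH (10 nM final). Enhancement of the Gq-mediated intracellular calcium response was scored.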
TRHR agonist – TRH receptor (human) agonism. P34981. TRHR cells, calcium flux fluo-8, FDSS agonist mode. activation, % at 2 µM. hit rate 0.18% among 360,000. AID 493084
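In this calcium-flux screen, cells bearing human TRHR are dye-loaded with fluo-8, baselined for 10 cycles, then exposed to library compounds; positive kinetic calcium responses during the agonist phase mark hits, with TRH as control.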
Hits are given with their value; i = inactive; nt = no result given; ! = not confirmed by another sample. Cut-off read from the data, not from the text of the source, unless noted: active = activation above about 30%; inactive = the rest.

SMILES	D1 ag	D1 PAM	D1 antagonist	TRHR enhancer	TRHR agonist
O=C(/C=C/c1cn(CC(O)CN2CCCCCC2)c2ccccc12)c1ccc(Br)cc1 (configuration not stated)	45	i	i	i	i
Cc1ccc(C(=O)NCCc2nnc3ccc(SCC(=O)N4CCCCC4)nn23)cc1	i	i	i	33	i
CCc1c(C)nc2nc(-c3ccccc3)nn2c1NCc1ccc(C)cc1	i	i	i	i	i
Cc1ccc(C2=Nc3ccccc3N(CC(=O)Nc3ccccc3F)C(=O)C2)cc1C	i	i	i	i	i
CCOc1ccc(N(C(C)C(=O)N2CCCC2)S(C)(=O)=O)cc1 (configuration not stated)	i	i	i	i	i
O=c1cc(-c2ccccc2)oc2ccc(O)cc12	i	i	i	i	i
O=C(CSc1nccc(-c2cccs2)n1)Nc1ccc(F)c(Cl)c1	i	i	-39	i	i
CCO[C@@H]1OC(C(N)=O)=C[C@H](c2ccc3c(c2)OCO3)[C@H]1CCCO	i	i	-34	i	i
COc1ccc(-c2nc(C(=O)O)cs2)cc1OC	i	i	-36	i	i
COC(=O)c1ccc(NC(=O)CSc2ccccc2)cc1	i	i	-75	i	i
O=C(O)[C@H]1CCCC[C@H]1C(=O)NCCNC(=O)[C@@H]1CCCC[C@@H]1C(=O)O	i	i	i	i	i
COC(=O)c1cccc(NC(=S)Nc2ccc(Cl)c(Cl)c2)c1	i	i	-31	i	i
Cc1cc(/C=N/NC(N)=S)c(C)n1-c1ccc(Br)cc1	i	i	-49.5	i	i
O=C(OCCN1C(=O)c2cccc3c(N4CCOCC4)ccc(c23)C1=O)c1ccc(Cl)cc1	93	i	i	i	i
O=C(C1=C[C@@H](c2ccc(Br)cc2)C[C@@H](OCCCCO)O1)N1CCOCC1	i	i	-70	i	i
c1ccc(CCNc2ccnc3cc4ccccc4cc23)cc1	34	i	-82	i	i
CCCOc1ccc(C(=O)NNC(=S)NC(=O)CC)cc1	i	i	-71.3	i	i
CCCCNC(=S)Nc1ccc(-c2nc3ccc(C)cc3s2)cc1	i	i	-47	i	i
COc1ccc(S(=O)(=O)Nc2ccc(-c3cn4c(C)csc4n3)cc2)cc1	i	i	-72	i	i
CC(=O)c1ccc(N2CCN(C(=O)C3CCN(S(=O)(=O)c4c(C)noc4/C=C/c4ccccc4F)CC3)CC2)cc1	i	i	i	i	i
COc1ccc2nc(/N=C\N(C)C)sc2c1	i	i	i	i	i
Cc1cccc(N2C(=O)N3[C@H](c4ccc(Cl)cc4)[C@@H]4C(=O)N(C5CCCCC5)C(=O)[C@@H]4[C@]3(Cc3ccc(Cl)cc3)C2=O)c1	i	i	-40	i	i
COc1ccc(C2NC(=O)NC(C)=C2[N+](=O)[O-])cc1 (configuration not stated)	i	i	i	i	i
O=Cc1c(NCc2ccc(F)cc2)c2ccccc2[nH]c1=O	i	i	-36.0	i	i
COC(=O)c1ccc(Sc2ccc(C)cc2)c(N)c1	i	i	-35.9	i	i
SMILES	D1 ag	D1 PAM	D1 antagonist	TRHR enhancer	TRHR agonist
COc1ccc(CCN=C(N)C(C)c2ccccc2)cc1OC (configuration not stated)	i	i	i	i	i
CC(C)N1CCc2nc(SCC(=O)Nc3cccc(F)c3)[nH]c(=O)c2C1	i	i	i	i	i
Nc1ccc(Sc2cc(Cl)nc(N)n2)cc1	i	i	i	i	i
Cc1nnc2ccc(-c3cccc(NC(=O)c4ccco4)c3)nn12	i	i	-32.6	i	i
COc1ccc(S(=O)(=O)N(CC(=O)Nc2ccc3c(c2)OCO3)c2ccc(C)cc2)cc1	i	i	i	i	i
O=C(CSc1nnc(CNC(=O)c2c(F)cccc2Cl)o1)Nc1cccc(F)c1	i	i	-33	i	i
COc1ccccc1-c1nc2cc(NC(=O)c3ccccc3Cl)ccc2o1	i	i	i	i	i
CCCCc1ccc(C(=O)Nc2ccc3nc(N(CC)CC)cc(C)c3c2)cc1	i	i	i	i	i
c1ccc(CNc2ncnc3nc[nH]c23)cc1	i	i	i	i	i
Cc1cccc(OCCSc2nnc(-c3cccs3)o2)c1	44	i	i	i	i
CCCC(=O)C1=C(O)C(C(=O)OC)C(C)(C)CC1=Nc1ccccc1 (configuration not stated)	i	i	-46	i	i
Cc1ccc(S(=O)(=O)N2CCN(C(=O)CSc3ccc(Cl)cc3)CC2)cc1	i	i	i	i	i
CCOc1ccc(NC(=O)Nc2cc(C(C)C)c(O)cc2C)cc1	i	i	-47	i	i
O=C(CCCN1CCN(c2ccccn2)CC1)c1ccc(F)cc1	i	i	-73.9	i	i
O=C(NCC1CCN(S(=O)(=O)c2ccccc2)CC1)Nc1ccc(F)cc1F	i	i	-58	i	i
COc1ccc(CCNCc2c(OC)ccc3ccccc23)cc1OC	37.8	i	i	i	i
CCC(=O)N1CCc2cc(S(=O)(=O)NCCC(=O)N3CCN(c4cccc(C)c4)C(C)C3)ccc21 (configuration not stated)	i	i	-40	i	i
CCOc1ccc(CNC(=O)CN2C(=O)CSc3c2c(C)nn3-c2ccccc2)cc1	i	i	i	i	i
CCn1ncc(C2=NOC(C(=O)NCc3ccccc3)C2)c1C (configuration not stated)	i	i	i	i	i
CCCC(=O)Nc1nc2c(s1)CC(C(C)(C)C)CC2 (configuration not stated)	i	i	i	i	i
COc1ccc(NC(=O)Nc2ccc([N+](=O)[O-])cc2)cn1	35	i	-52	i	i
O=C(COc1cc2oc(=O)c3c(c2cc1Cl)CCC3)NCc1ccccn1	i	i	i	i	i
Cn1cc([C@@H]2C[C@H]3CN(Cc4cccc(Cl)c4)C(=O)[C@]34CCCN24)c(-c2ccccc2)n1	i	i	-30.9	i	i
COc1ccc(NC(=O)CSc2ccc3nc(-c4ccccc4)cn3n2)c(OC)c1	i	i	i	i	i
COc1ccc(/C=C/C(=O)N2c3ccccc3Sc3ccc(C(F)(F)F)cc32)cc1	i	i	-39.9	33.5	i
COc1ccc(NC(=O)C2(c3cccs3)CCOCC2)cc1Cl	i	i	nt	i	i
O=S(=O)(c1ccccc1)N1CCN(S(=O)(=O)N2CCCCC2)CC1	i	i	i	i	i
Fc1ccc(-c2nn(-c3ccccc3)cc2CNCc2ccccc2)cc1	i	i	i	i	i
CC(C)(Oc1ccc(Br)cc1)C(=O)Nc1cc(-c2nc3ccccc3[nH]2)ccc1Cl	i	i	i	i	i
Cc1ccc(S(=O)(=O)N(C)C)cc1NC(=O)Nc1ccccc1F	i	i	-43.0	i	i
